TDP1 cell CPT – qHTS for Inhibitors of human tyrosyl-DNA phosphodiesterase 1 (TDP1): qHTS in cells in presence of CPT; AID 686979, 2013; chicken DT40 Tdp1-/-;hTDP1 cells + 20 nM CPT, ATP luminescence, 48 h; Potency, µM (top dose mostly 46.2 µM), most hits filed as inhibitors; hit rate 12% among 420,000; note: nearly all actives have a fitted effect of over 55% in size
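Chicken DT40 Tdp1-/- cells complemented with human TDP1, 400 cells/well, exposed to compounds plus 20 nM camptothecin for at least 48 h at 37 C; viability read as ATP content by CellTiter-Glo luminescence.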
DT40 TDP1 no CPT – qHTS for Inhibitors of human tyrosyl-DNA phosphodiesterase 1 (TDP1): qHTS in cells in absence of CPT; Potency, µM (top dose mostly 46.2 µM), hits mostly inhibitors; DT40 Tdp1-/- hTDP1 cells, no CPT, ATP luminescence, 48 h; AID 686978, 2013; hit rate 15% among 420,000; note: nearly all actives have a fitted effect of over 55% in size
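Chicken DT40 Tdp1-/- cells complemented with human TDP1, screened without camptothecin (DMSO vehicle only), 400 cells/well. Compounds pin-transferred, cells incubated at 37 °C for at least 48 hr. Growth read as ATP-dependent luminescence (CellTiter-Glo, 30 min at RT).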
IL1B secr inh – qHTS for Inhibitors of Inflammasome Signaling: IL-1-beta AlphaLISA Primary Screen; THP-1 LPS/ATP IL-1B secretion, AlphaLISA, 16 h; hits give low values; activity change, % at 57.5 µM; hit rate 4.7% among 360,000; AID 743279, 2014; in the data active = activity change below about -50%; inconclusive = mostly about -30% to -49%
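THP-1 cells pretreated 1 hr with compounds (up to 57.5 uM final), then stimulated with LPS (250 ng/mL final) plus ATP (1.25 mM final); secreted IL-1B measured by AlphaLISA after 16 hr, decreased signal indicating inhibition.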
HT1080 IDH1KD tx – qHTS for induction of synthetic lethality in tumor cells producing 2HG: qHTS for the HT-1080-IDH1KD cell line; Potency, µM (highest dose often 46.1 µM), most hits filed as cytotoxic; HT-1080 IDH1 knockdown viability, ATP luminescence, 48 h; hit rate 2% among 360,000
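IDH1KD HT-1080 cells, 750/well, RPMI + 5% FBS; compound pinned after 2 h settling; 48 h, 37 °C; CellTiter-Glo luminescence; % activity normalised to DMSO and no-cell wells; curves fitted, classed by r2 and efficacy.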
HT1080-NT tox – qHTS for induction of synthetic lethality in tumor cells producing 2HG: qHTS for the HT-1080-NT fibrosarcoma cell line | HT-1080-NT fibrosarcoma viability, CellTiter-Glo ATP luminescence, 48 h | Potency, µM (top dose mostly 46.1 µM), most hits filed as cytotoxic | hit rate 1.6% among 360,000 | AID 686970, 2013;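 note: NT is the 2HG producing partner of a matched IDH1 knockdown line; nearly all actives have a fitted effect of over 55% in size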
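HT-1080-NT fibrosarcoma cells (2HG-overproducing), 750 cells/well in RPMI with 5% FBS, dosed after 2 h and incubated 48 h at 37C. CellTiter-Glo luminescence normalized to DMSO and no-cell wells; concentration-response curves fitted and classed.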
Hits are given with their value; i = inactive; ? = inconclusive; nt = no result given; [ ] = another dose, or the depositor's remark. Shown are actives, neighbours in structure and some others; about 19% of the full set was active somewhere. Unless noted, calls come from the whole dose curve; as a rule, active = well fitted curve in the direction sought with a large enough effect; inconclusive = small, poorly fitted or top-dose-only effect, or another doubt; inactive = no such curve, though single readings can be large; an effect the other way counts as inactive or inconclusive.

SMILES	TDP1 cell CPT	DT40 TDP1 no CPT	IL1B secr inh	HT1080 IDH1KD tx	HT1080-NT tox
O/N=C(\c1ccccc1)c1nccc2ccccc12	i	i	i	i	i
CCN(CC)S(=O)(=O)c1cc(C(=O)Nc2nncs2)c(Cl)cc1Cl	i	i	-84.0	?	?
O=C(Nc1ccccc1)N1CCN(S(=O)(=O)c2ccccc2)CC1	i	i	i	?	i
COc1ccc(CNC(=O)C(C)Cc2ccccc2)cc1O (stereo unspecified)	i	i	i	i	i
COc1ccc2sc(NC(=O)NC(=O)c3c(Cl)cccc3Cl)nc2c1	i	?	-88	i	i
CN1/C(=C\C=N\NC(=O)c2cccnc2)C(C)(C)c2ccccc21	i	?	i	i	i
CC(C)C[C@H]1CN(CCCC[C@H]2CNC(=O)C(=O)N2CCC2CCCCC2)C(=O)C(=O)N1CCc1ccccc1	?	18.4µM	?	i	i
Cc1ccccc1Cn1c(SCc2ccc(C(=O)NCCc3ccccc3)cc2)nc2ccncc21	21µM	21µM	nt	nt	nt
Cc1cc(NC(=O)CSc2nc(C(C)C)nc3c2c(=O)n(C)c(=O)n3C)no1	16µM	16µM	i	i	i
CCCCCc1nnc(NC(=O)NS(=O)(=O)c2ccc(C)cc2)s1	i	i	i	i	i
Cc1ccc(C(C(=O)NCC2CCCO2)N(C(=O)c2snc(C(N)=O)c2N)c2ccc3c(c2)OCCO3)cc1 (stereo unspecified)	23µM	i	i	i	i
O=C(Nc1nc2n(n1)C(c1ccc(F)cc1)C=C(c1ccccc1)N2)c1cccc([N+](=O)[O-])c1 (stereo unspecified)	18µM	10µM	nt	nt	nt
CC1CCN(c2ccccc2NC(=O)c2ccc([N+](=O)[O-])o2)CC1	?	?	i	i	i
COc1ccc(C2C(=O)N(C3CCC(C)CC3)CC(=O)N2CCC2=CCCCC2)cc1OC (stereo unspecified)	23µM	23µM	nt	nt	nt
O=C(NCC1Cc2cc(-c3cnc4ccccc4c3)cc(F)c2O1)c1cnsn1 (stereo unspecified)	?	i	nt	nt	nt
O=Cc1ccc(OCC(=O)NC(=O)NC2CCCCC2)cc1	?	?	i	i	i
COc1ccc(Cc2c(-c3cccc(Cl)c3)nc3ccc(Br)cn23)c(C)c1	?	?	i	i	i
CCN(CC)C(=O)[C@H]1C[C@H](CC(=O)NCCCn2ccnc2)C(=O)N2CCc3c([nH]c4cc(-c5ccco5)ccc34)[C@]12C	i	?	i	i	i
COc1ccc(N(CC(=O)NCc2ccccc2OC)S(=O)(=O)c2ccccc2[N+](=O)[O-])c(OC)c1	?	?	i	i	i
O=C(CN1C(=O)C(=O)c2ccccc21)c1ccccc1	18.4µM	4.11µM	i	i	i
Cc1ccccc1OC1(C)CCN(Cc2ccc3ccccc3c2)C1 (stereo unspecified)	?	16µM	i	i	i
CCOc1ccc(NC(=O)CSc2ncc3c(n2)-c2ccccc2N(Cc2ccccc2C)S3(=O)=O)cc1	i	i	nt	nt	nt
O=c1ncn(-c2ccccc2C(F)(F)F)c2ncccc12	i	i	i	i	i
CC1CC(C)CN(S(=O)(=O)c2ccc(C(=O)N(c3ccccn3)C3CCCCC3)cc2)C1 (stereo unspecified)	?	16µM	i	i	i
C/C(=N\Nc1ccccc1)c1c(O)cc(C)oc1=O	i	i	i	11.6µM	?
SMILES	TDP1 cell CPT	DT40 TDP1 no CPT	IL1B secr inh	HT1080 IDH1KD tx	HT1080-NT tox
CCc1nc2cc(C(=O)N(C)C3CCOC3)cc(NC(=O)c3ccccc3OC)c2n1C (stereo unspecified)	i[9.04 µM]	i	nt	nt	nt
O=C1Nc2ccccc2Nc2ccc([N+](=O)[O-])cc21	i	i	i	i	i
CC(/C=C1\SC(=S)N(CCC(=O)Nc2ccc(O)cc2)C1=O)=C\c1ccccc1	18.4µM	18.4µM	-53.1	?	i
COCCCNC(=O)CC1C(=O)N(Cc2ccccc2)C(C)c2nc3ccccc3n21 (stereo unspecified)	i	i	i	i	i
COc1cc(C(=O)NCc2nnc(SCC(=O)Nc3nccs3)o2)cc(OC)c1OC	i	i	i	i	i
Cc1ccc(OCc2cc(C(=O)N(C)Cc3cnc4ccccn34)no2)cc1C	15µM	12µM	i	i	i
CC[C@@H](C)[C@H]1O[C@]2(CC[C@@H]1C)C[C@@H]1C[C@H](C/C=C(/C)[C@H](O[C@@H]3C[C@H](OC)[C@H](O[C@@H]4C[C@H](OC)[C@@H](O)[C@H](C)O4)[C@H](C)O3)[C@@H](C)/C=C\C=C3CO[C@@H]4[C@H](O)C(C)=C[C@@H](C(=O)O1)[C@]34O)O2 (tested in a mixture with another compound)	12µM	?	nt	nt	nt
CC(=O)Oc1cccc(/C=c2\sc3nc(-c4ccco4)nn3c2=O)c1	?	16.4µM	?	i	i
COc1cc(C2NC(=O)NC(C)=C2C(=O)OC(C)(C)C)ccc1OCC(N)=O (stereo unspecified)	i	i	i	i	i
CCOc1ccc(C2Nc3ccccc3-c3nnc(SCc4ccccc4)nc3O2)cc1OC (stereo unspecified)	18.4µM	?	nt	nt	nt
COc1cc(/C=C/C(=O)OCC(=O)NC2CCCCCCC2)ccc1O	i	i	i	i	i
CCc1c(CN2CCN(c3ccccc3F)CC2)csc1C	?	20.6µM	nt	nt	nt
CCOC(=O)C1CCN(C(=O)C(C)c2ccc([N+](=O)[O-])cc2)CC1 (stereo unspecified)	?	i	i	i	i
Cc1cc(C)cc(NC(=S)/C(=C(\[O-])c2ccc(Cl)s2)[n+]2cccc(C)c2)c1	18µM	21µM	i	i	i
CCCOc1ccc(-c2nc(C#N)c(N3CCC(C(N)=O)CC3)o2)cc1	i	i	?	?	?
COC(=O)c1ccc(/C=C2\Oc3ccccc3NC2=O)cc1	i	i	-52.7	i	i
Cc1cc(C)c(C(=O)/C=C/c2ccc3c(c2)OCO3)c(=O)[nH]1	?	?	-91	i	i
COc1ccc(-c2cn3c(n2)sc2cc(C(=O)NCCCN4CCCCCC4)ccc23)cc1	2.91µM	3.26µM	nt	nt	nt
COc1ccc(C(=O)N/N=C/C(=O)c2ccccc2)cc1	i	i	i	i	i
O=c1c(Br)c(N2CCCCC2)cnn1-c1ccccc1	i	i	i	i	i
COc1ccccc1/C=C/c1nc2ccccc2c(=O)o1	i	i	i	i	i
O=C(O)c1ccc(N/N=C/c2ccc(-c3ccc(Br)cc3)o2)cc1	?	?	i	23.1µM	25.9µM
CCCSc1nc(N)nc2c1ncn2C1OC(CO)C(O)C1O (stereo unspecified)	i	i	i	i	i
CCOC(=O)[C@]12CCC=C1N(Cc1ccc3c(c1)OCO3)C(=O)[C@H](CC(=O)NCCCOC)C2	i	i	i	i	i
COc1ccccc1OCCCn1c(C2CC(=O)N(c3ccc(F)cc3)C2)nc2ccccc21 (stereo unspecified)	?	8.2µM	nt	nt	nt
Cc1c(C)c2ccc(OCC(=O)Nc3ccc(S(N)(=O)=O)cc3)c(C)c2oc1=O	i	i	i	i	i
O=C1OC(c2ccc3ccccc3c2O)(c2ccc3ccccc3c2O)c2ccccc21	5.8µM	5.2µM	-51	?	i
Nc1nc2ncccc2cc1C(=O)NCCc1cccs1	23.1µM	13µM	i	14.6µM	i
Cc1cc(N2CCN(C)CC2)nc2ccc(NC(=S)NCCCN3CCN(C)CC3)cc12	?	?	i	i	i
